Among the test systems are T-47D breast; BT-549 breast; MDA-MB-435 melanoma; SW-620 colon; MCF7 breast; HCT-116 colon; HCC-2998 colon; KM12 colon.
Holding throughout (assay): NCI-60 one-dose screen, 48 h (100 = growth as untreated, 0 = no growth, -100 = all killed)
Holding throughout (details): 10 µM unless noted

Our source for the growth values is PubChem BioAssay (NCI).

About 83,000 compounds went through this panel and 20% of them were active in at least one assay; those are over-represented in the sample as a whole.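 Each cell line was grown in a 96-well plate and treated with one concentration of compound for 48 hours. Values below 10 were considered active.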 Values without a mark were called inactive. Activity calls are given as the source filed them.

Regarding `C#CCn1c(-c2cc(OC)c(OC)cc2Br)nc(-c2ccccc2)c1-c1ccccc1`, the growth with T-47D breast is 39.3%; in the experiment on BT-549 breast it was 60.7%; with MDA-MB-435 melanoma, 6.82% (active); in the experiment with SW-620 colon, 23.9%; with MCF7 breast, 19.4%; in the experiment on HCT-116 colon, 19.9%. Further, the growth in the experiment with HCC-2998 colon is 66.8%; in the experiment on KM12 colon it was 20%.

With `C=C1c2c(Cl)ccc(O)c2C(O)=C2C(=O)[C@]3(O)C(O)=C(C(N)=O)C(=O)[C@@H](N(C)C)[C@@H]3[C@@H](O)[C@H]12`, the growth with T-47D breast is 21.8%; in the experiment with BT-549 breast it was -19.7% (active); in the experiment on MDA-MB-435 melanoma it was 12.7%; in the experiment on SW-620 colon, 16.4%; in the experiment on MCF7 breast it was 29.8%; with HCT-116 colon, 2.75% (active). Also, the results for the growth with HCC-2998 colon and in the experiment with KM12 colon were 8.18% (active) and 1.27% (active), respectively.

`COc1cc(C(=O)NNC(=O)c2ccccc2O)cc(OC)c1OC`: the growth was 82.5% with T-47D breast; 120% in the experiment on BT-549 breast; 96.9% in the experiment with MDA-MB-435 melanoma; 103% in the experiment on SW-620 colon; 92.2% in the experiment on MCF7 breast; 101% in the experiment with HCT-116 colon. Also, the growth in the experiment with HCC-2998 colon is 97.1%; in the experiment with KM12 colon, 103%.

In the case of `CCCCNC(=O)Oc1ccc(/C(=C(/CC)Cc2ccccc2)c2ccc(OCCCN(C)C)cc2)cc1`, the growth is 60.7% in the experiment with T-47D breast; 95.4% in the experiment on BT-549 breast; 83.3% in the experiment with MDA-MB-435 melanoma; 77.3% in the experiment with SW-620 colon; 27.9% with MCF7 breast; 67.9% with HCT-116 colon. Moreover, the growth is 88.3% with HCC-2998 colon and 78.3% in the experiment with KM12 colon.

On to `CC(C)(C)NC(C1=CC(C)(C)c2ccccc2C1=O)c1ccccc1` (stereo not drawn), for which the growth with T-47D breast is -71.8% (active); in the experiment on BT-549 breast, -32.9% (active); in the experiment with MDA-MB-435 melanoma it was -25.4% (active); in the experiment on SW-620 colon, -82.3% (active); in the experiment on MCF7 breast, -63.6% (active); in the experiment on HCT-116 colon, -99.5% (active). The growth with HCC-2998 colon was -31.3% (active); in the experiment on KM12 colon, -29.2% (active).

Take `O=C(Nc1cccc([N+](=O)[O-])c1)c1ccc2ccccc2c1O`: the growth with T-47D breast is 35.8%; in the experiment on BT-549 breast, 80%; in the experiment with MDA-MB-435 melanoma, 49.7%; in the experiment on SW-620 colon, 74%; in the experiment with MCF7 breast, 77%; in the experiment with HCT-116 colon, 59.4%. Besides, the values for the growth in the experiment on HCC-2998 colon and with KM12 colon were 67% and 79.1%, respectively.

Consider `CC(=O)c1cc2c(N)c(C(=O)Nc3cccc(Cl)c3)sc2nc1C`, for which the growth was 83.6% in the experiment with T-47D breast; 75.5% with BT-549 breast; 2.38% (active) in the experiment with MDA-MB-435 melanoma; 98.2% in the experiment with SW-620 colon; 74% in the experiment with MCF7 breast; 102% with HCT-116 colon. The growth is 85.3% in the experiment with HCC-2998 colon and 84.1% in the experiment with KM12 colon.

On to `Cc1nc(N)nc(SCc2ccccc2)c1Br`, for which the growth with T-47D breast was 65.2%; in the experiment on BT-549 breast it was 76.4%; in the experiment on MDA-MB-435 melanoma, 111%; in the experiment on SW-620 colon, 104%; in the experiment on MCF7 breast, 79.8%; in the experiment on HCT-116 colon, 89%. The growth is 117% with HCC-2998 colon and 98.6% with KM12 colon.

Take `C=C1C(=O)O[C@H]2[C@H]1CC/C(COC(=O)c1ccc(Br)cc1)=C\CC[C@@]1(C)O[C@@H]21`: the growth with T-47D breast was -47% (active); in the experiment on BT-549 breast it was -8.16% (active); with MDA-MB-435 melanoma it was -35.4% (active); in the experiment on SW-620 colon, -47.5% (active); in the experiment with MCF7 breast, -18.5% (active); in the experiment with HCT-116 colon it was -84.3% (active). Moreover, the growth in the experiment on HCC-2998 colon is 87.3%; with KM12 colon it was 56.2%.

With `COc1cc(/C=C2/Oc3cc4occc4c(OC)c3C2=O)ccc1OCC(=O)Nc1ccncc1`, the growth is 108% in the experiment with T-47D breast; 93.9% with BT-549 breast; 112% in the experiment on MDA-MB-435 melanoma; 103% in the experiment on SW-620 colon; 94.3% with MCF7 breast; 95.3% in the experiment on HCT-116 colon. The growth with HCC-2998 colon was 110%; with KM12 colon, 97.1%.

On to `COc1ccc(-c2nn(-c3ccc(NC(=O)Nc4ccc(Cl)c(Cl)c4)cc3)cc2-c2ccncc2)cc1Cl`, for which the growth in the experiment with T-47D breast was 22.4%; in the experiment with BT-549 breast it was 14.2%; with MDA-MB-435 melanoma it was 6.69% (active); in the experiment on SW-620 colon, 17.6%; with MCF7 breast, 13.3%; in the experiment on HCT-116 colon, 0.339% (active). The results for the growth in the experiment on HCC-2998 colon and with KM12 colon were 10.4% and 2.25% (active), respectively.

In the case of `Nc1nccc2c1ccn2-c1ccc(NC(=O)Nc2cccc(C(F)(F)F)c2)cc1`, the growth is 85.1% in the experiment on T-47D breast; 96.5% in the experiment with BT-549 breast; 96.6% with MDA-MB-435 melanoma; 103% with SW-620 colon; 86.8% in the experiment on MCF7 breast; 76.8% with HCT-116 colon. For the same compound, the growth is 115% in the experiment on HCC-2998 colon and 75.1% in the experiment on KM12 colon.

As for `COC(=O)/C=C/C(=O)c1cc(C)cc(C)c1O`, the growth in the experiment on T-47D breast was 100%; in the experiment on BT-549 breast, 103%; with MDA-MB-435 melanoma, 103%; with SW-620 colon, 110%; in the experiment on MCF7 breast it was 95.5%; in the experiment with HCT-116 colon, 106%. Further, the growth with HCC-2998 colon is 96.7%; in the experiment with KM12 colon it was 99.1%.

In the case of `O=C(O)c1ccc(-n2cc(/C=N/Nc3ccccc3F)c(-c3ccc(O)cc3)n2)cc1`, the growth in the experiment with T-47D breast is 62.7%; in the experiment with BT-549 breast it was 80.3%; in the experiment with MDA-MB-435 melanoma, 74.8%; in the experiment on SW-620 colon, 61.8%; with MCF7 breast it was 73.7%; in the experiment on HCT-116 colon, 71.2%. Also, the growth in the experiment with HCC-2998 colon was 86.4%; in the experiment with KM12 colon, 57.9%.

As to `O=C1COc2ccccc2C(=O)N1CCCCNc1ccccc1`, the growth is 73.3% in the experiment with T-47D breast; 46% in the experiment on BT-549 breast; 98.1% in the experiment on MDA-MB-435 melanoma; 92.3% with SW-620 colon; 82.8% with MCF7 breast; 77.4% in the experiment on HCT-116 colon. The growth in the experiment on HCC-2998 colon is 94.5%; in the experiment with KM12 colon, 79.9%.

For `O=C1CCC(c2c(O)cc(O)c3c(=O)c(O)c(-c4ccc(O)c(O)c4)oc23)N1` (stereo not drawn), the growth in the experiment on T-47D breast was 83.6%; in the experiment with BT-549 breast it was 112%; in the experiment with MDA-MB-435 melanoma it was 110%; in the experiment on SW-620 colon it was 108%; in the experiment on MCF7 breast, 95.2%; in the experiment on HCT-116 colon, 99.8%. Also, the growth was 89.4% in the experiment on HCC-2998 colon and 101% in the experiment on KM12 colon.
